Assay results published in PubChem BioAssay (NCI).
Compounds without any hit were thinned out: in the full panel of roughly 79,000, 15% have a hit. The source made the active and inactive calls. Rule as the data show it: active = growth inhibition above about 70%; inactive = the rest. Where a SMILES comes first, the peptide text is derived from it.

Columns and labels:
[1] = NCI Yeast Anticancer Drug Screen. Data for the rad50 strain (AID 155);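 also: 0% = growth of vehicle-only cultures of the same strain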; conditions: S. cerevisiae rad50 strain growth inhibition; at 50.0 µM; active compounds read high
Outline: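 Cells are treated with compound, grown, and their growth is then scored against vehicle-only cultures of the same repair-deficient yeast strain.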

[2] = NCI Yeast Anticancer Drug Screen. Data for the mec2-1 strain (AID 157); conditions: S. cerevisiae mec2-1 strain, at 50.0 µM, active compounds read high
Outline: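 Each compound was tested on mec2-1 yeast, a strain altered in DNA damage repair or cell cycle control. Growth inhibition is reported relative to vehicle.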

[3] = NCI Yeast Anticancer Drug Screen. Data for the sgs1 mgt1 strain (AID 161);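 also: 0% = growth of cultures given vehicle only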; conditions: S. cerevisiae sgs1 mgt1 strain, at 50.0 µM, active compounds read high
Outline: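 Test agents were incubated with a DNA-repair-mutant yeast strain. Growth was then read and compared against vehicle-treated controls.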

[4] = NCI Yeast Anticancer Drug Screen. Data for the cln2 rad14 strain (AID 165);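 also: 0% = growth equal to vehicle treated cultures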; conditions: S. cerevisiae cln2 rad14 strain, at 50.0 µM, active compounds read high
Outline: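 Test compounds were added to cln2 rad14 yeast cultures; inhibition of growth was then determined by comparison with vehicle treatment.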

[5] = NCI Yeast Anticancer Drug Screen. Data for the bub3 strain (AID 167); conditions: S. cerevisiae bub3 mutant strain, at 50.0 µM, active compounds read high
Outline: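 Part of a panel of yeast mutants defective in DNA damage repair or cell cycle regulation. Each strain is grown with compound, and inhibition is calculated relative to solvent-treated cultures.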

[6] = NCI Yeast Anticancer Drug Screen. Data for the mlh1 rad18 strain (AID 175); conditions: S. cerevisiae mlh1 rad18 strain growth inhibition; at 50.0 µM; active compounds read high
Outline: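 Inhibition values reflect reduced growth of mutant yeast versus vehicle-treated controls following compound exposure; the mutations affect DNA damage repair.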

Measured: growth inhibition

CON(C)CCOC(=O)c1ccc([N+](=O)[O-])cc1
inactive: [1] -5.25% | [2] 4.15% | [3] -2.6% | [4] -21.4% | [5] 3.95% | [6] 27.2%

COc1ccc(CCNC(=S)/N=C\C2=C(O)c3ccccc3C2=O)cc1OC
inactive: [1] -26.1% | [2] -51.9% | [3] -17.5% | [4] 4.65% | [5] -5.05% | [6] -19.3%

COC1CC(NC(C)=O)C(O)C(C)O1 (stereo not drawn)
inactive: [1] -10.2% | [2] -12.4% | [3] -10.6% | [4] -40% | [5] 5.65% | [6] 1.5%

CCOc1ccc2ccc3ccccc3c2c1NC(C)=O
inactive: [1] 10.4% | [2] 2.3% | [3] 12.2% | [4] 32% | [5] 3.6% | [6] 6.25%

CCOC(=O)Nc1cccc(Cl)c1
inactive: [1] 10.9% | [2] -2.45% | [3] 18.9% | [4] 9.65% | [5] -7.35% | [6] 22.1%

CNC(=O)N(CC1CCCCC1)c1nc2c(=O)n(C)c(=O)[nH]c2s1
inactive: [1] -4.75% | [2] -5.9% | [3] -1% | [4] -22.7% | [5] -4.25% | [6] -3.6%

O=C1OCC(CN2CCC(n3c(=O)[nH]c4ccccc43)CC2)=C1c1ccccc1
inactive: [1] -12.2% | [2] -4.65% | [3] -7.15% | [4] -25.7% | [5] -10.6% | [6] -35.9%

CC1C/C=C2\CSC(NC(=O)/C3=C\N(C/C=C/C=C/C(O)CC(O)CC(=O)N3)C2=O)C(=O)O1 (stereo not drawn)
inactive: [1] 13.7% | [2] 11.7% | [3] 22.2% | [4] 19% | [5] 17.5% | [6] 18.2%

CC(=O)CCc1ccc2c(c1)OCCO2
inactive: [1] 27.9% | [2] -10.7% | [3] -7.55% | [4] -83.2% | [5] -3.8% | [6] -20.9%

O=C(Nc1cccc2ccccc12)ON1C(=O)c2ccccc2C1=O
inactive: [1] -6.6% | [2] -39.6% | [3] -0.1% | [4] 12.5% | [5] -5.7% | [6] -2.4%

Nc1ccnc(SCCCCc2ccccc2)n1
active: [5] 74%
inactive: [1] 15.6% | [2] 64.4% | [3] 59% | [4] -6.15% | [6] 64%

O=C(NCCCl)Nc1ccc2c(c1)CCC2
inactive: [1] 1.55% | [2] 3.3% | [3] 1.55% | [4] -10.8% | [5] 10.8% | [6] 6.7%

CCOC(=O)C(CCC#N)(CCC#N)C(C)=O
inactive: [1] -8.5% | [2] -1.65% | [3] -4.7% | [4] -64.8% | [5] 0.15% | [6] 15.1%

Cc1ccc(Br)cc1C(=O)O
inactive: [1] 20.8% | [2] 2.25% | [3] 15.2% | [4] 13.8% | [5] -6.1% | [6] 15.4%

C[C@H]1CCCCC[C@@H]2CC(=O)CC2C(=O)CCC(=O)O1 (stereo partly drawn)
inactive: [1] 17.6% | [2] -4.25% | [3] -10.6% | [4] 8.05% | [5] -8.85% | [6] 12.7%

CCOC(=O)N1CCN(C(=S)N/N=C(\C)c2cnccn2)CC1
active: [1] 99.3% | [2] 99.5% | [3] 99.5% | [4] 99.5% | [5] 99.5% | [6] 99.3%

Cc1cc2c(c([N+](=O)[O-])c1C)C(=O)C(Br)=C(Br)C2=O
inactive: [1] 15.7% | [2] 10.4% | [3] 21.5% | [4] 34.7% | [5] 5.9% | [6] 36.2%

CCC(=O)Nc1cccc2ccccc12
inactive: [1] 5.1% | [2] -12.7% | [3] -10.9% | [4] -92.4% | [5] -5.95% | [6] -3.1%

Cc1ccc(S(=O)(=O)C(Sc2ccccc2)=S=NC(C)(C)C)cc1
active: [1] 89.8% | [2] 81.5% | [3] 89.3% | [5] 81.8% | [6] 91.8%
inactive: [4] 53.4%

COC(=O)c1cc2/c(=N/O)c3ccccc3sc2o1
inactive: [1] -0.45% | [2] -23.1% | [3] -2.1% | [4] 0.75% | [5] -16.4% | [6] -28.8%

COc1cccc(C2CC(C)=Nc3c(ccc4c3C(=O)c3ccccc3C4=O)N2)c1O (stereo not drawn)
inactive: [1] 1.2% | [2] 17.9% | [3] 24.6% | [4] 7.8% | [5] 11.8% | [6] 14.8%

CCCCCCOC(=O)C(O)C(C)(Cl)c1ccccc1 (stereo not drawn)
inactive: [1] 11.3% | [2] 9.9% | [3] 4.6% | [4] 15.9% | [5] 12.6% | [6] 13.7%

CC1=NN(C(=O)c2ccc(Cl)cc2)C(=O)/C1=C/c1ccccc1O
inactive: [1] 4.25% | [2] -14.4% | [3] -28.9% | [4] -7.55% | [5] 12.3% | [6] -18.8%

O=C(O)c1ccccc1Oc1ccc([N+](=O)[O-])cc1[N+](=O)[O-]
inactive: [1] 4.3% | [2] 16.8% | [3] 32% | [4] -82% | [5] 26.8% | [6] 20.1%

C/C=C/Cc1ccc(O)cc1
inactive: [1] 4.9% | [2] -6% | [3] -1% | [4] -25.4% | [5] -1.4% | [6] -1.05%

O=[N+]([O-])c1ccccc1-c1ccccc1[N+](=O)[O-]
inactive: [1] 24.7% | [2] 16.3% | [3] 33.8% | [4] 10% | [5] -24.4% | [6] -10.8%

CCCCCCN(CCCCCC)C(=S)N/N=C(\C)c1ccccn1
active: [1] 85% | [2] 85.5% | [3] 83.7% | [4] 72.3% | [5] 87.6% | [6] 82.2%

N#Cc1cc(N2CCCCC2)ccc1[N+](=O)[O-]
inactive: [1] 2.6% | [2] -8.35% | [3] -6.2% | [4] -18.1% | [5] -4.5% | [6] -0.4%

Nc1nc(-c2cccc([N+](=O)[O-])c2)c(N=Nc2ccc(Br)cc2)s1
inactive: [1] 10.3% | [2] 12.4% | [3] 23.1% | [4] 15.8% | [5] -3.25% | [6] 5.95%

Oc1cc(OCCCc2ccc(F)cc2)cc2ccc3ccccc3c12
inactive: [1] 50.5% | [2] 43.5% | [3] 20.8% | [4] -32.5% | [5] 54% | [6] 43.1%

O=C(CC(=O)c1ccccc1)Nc1cccnc1
inactive: [1] -21.2% | [2] 8.9% | [3] -0.3% | [4] -21.2% | [5] -1.8% | [6] -6.95%

Fc1ccc(C=C2c3ccccc3-c3ccccc32)cc1
inactive: [1] 11.7% | [2] 4.5% | [3] 18.4% | [4] 39.2% | [5] 11.7% | [6] -3.6%

NCCCNC1CCCCC1
inactive: [1] 8.8% | [2] -27.9% | [3] 2.55% | [4] -0.45% | [5] 1.7% | [6] 12.8%

COc1ccc(C)cc1NC(=S)NC(=O)c1ccc(Cl)cc1Cl
inactive: [1] 1.7% | [2] 13.7% | [3] 8.15% | [4] -12.6% | [5] 4.7% | [6] 0.75%

O=C(CO)CC(=O)C(=O)Nc1nc([N+](=O)[O-])cs1
inactive: [1] -18.1% | [2] -31.8% | [3] 21% | [4] 7.9% | [5] -16.1% | [6] -21.5%

O=C(CCc1ccccc1)n1cccc1CO
inactive: [1] -10.1% | [2] -21.1% | [3] -6.85% | [4] 17.9% | [5] 16.2% | [6] 1.35%

CCOC(=O)CNC(=O)C(Cc1ccccc1)NC(=O)C(N)CC(=O)O (stereo not drawn) (H-Asp-Phe-Gly-OEt; configuration not given here)
inactive: [1] -18.6% | [2] -42.4% | [3] -12.1% | [4] -19.9% | [5] -13.4% | [6] -25%

CCCC1OC(c2ccc(OC)cc2)OCC1CC (stereo not drawn)
inactive: [1] 2.65% | [2] 0.95% | [3] -0.3% | [4] -16.4% | [5] 30.9% | [6] -0.75%
